# Results filed as inconclusive are left out. Some of the results follow. Where a call stands in place of a potency, no number is given. The source made the active and inactive calls. Unless noted, calls come from the whole dose curve; as a rule, active = well fitted curve in the direction sought with a large enough effect; inconclusive = small, poorly fitted or top-dose-only effect, or another doubt; inactive = no such curve, though single readings can be large; an effect the other way counts as inactive or inconclusive.
# Experiments:
# [1] = target: Alpha-galactosidase (Coffea arabica) (UniProt Q42656); assay: Counterscreen for Glucocerebrosidase Inhibitors: qHTS Assay for Coffee Bean alpha-Galactosidase at pH 4.5 (AID 957)
# Alpha-galactosidase (Coffea arabica), sequence (Q42656 whole entry, looked up): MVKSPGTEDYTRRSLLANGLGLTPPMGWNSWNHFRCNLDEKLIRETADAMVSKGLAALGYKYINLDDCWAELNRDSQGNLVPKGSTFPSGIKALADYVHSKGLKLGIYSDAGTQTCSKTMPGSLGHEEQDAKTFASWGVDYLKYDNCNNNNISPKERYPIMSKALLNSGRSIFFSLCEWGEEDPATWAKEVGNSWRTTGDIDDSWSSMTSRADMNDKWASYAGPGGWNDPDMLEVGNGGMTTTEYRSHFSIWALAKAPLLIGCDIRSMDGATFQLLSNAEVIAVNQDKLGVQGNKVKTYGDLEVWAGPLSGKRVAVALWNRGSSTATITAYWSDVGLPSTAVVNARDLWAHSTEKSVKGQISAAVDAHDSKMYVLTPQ
# Summary of the method: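 Green coffee bean enzyme (2 nM final) was incubated with compounds (0.7 nM to 77 uM) and 4-methylumbelliferyl alpha-D-galactopyranoside (80 uM final) in 50 mM citric acid, 0.005% Tween-20, pH 4.5, 20 min at room temperature; AC50 from Hill fits.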
# [2] = target: Alpha-galactosidase (Coffea arabica) (UniProt Q42656); assay: Counterscreen for Glucocerebrosidase Inhibitors: qHTS Assay for Coffee Bean alpha-Galactosidase at pH 5.9 (AID 998)
# Summary of the method: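 Green coffee bean enzyme (2 nM final) was incubated with compounds (0.7 nM–77 uM) and 4-methylumbelliferyl alpha-D-galactopyranoside (80 uM) in citrate buffer pH 5.9, 20 min at room temperature. High-pH stop; fluorescence 365/440 nm; AC50 from Hill fits.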
# [3] = MultiTox-Fluor Cytotoxicity Assay - LYMP1-002 - Dead Cells (AID 960); note: potency is the fitted concentration of half-maximal effect; nearly all actives have a fitted effect of over 60% in size
# Summary of the method: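 Human lymphoblastoid cells (LYMP1-002), 2500/well in complete medium, were exposed to compounds for 16 hr at 37 C. Dead-cell protease activity was read as bis-AAF-R110 fluorescence (Ex/Em 485/520), normalized to DMSO and 15 uM tetraoctylammonium bromide; AC50 from Hill fits.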
# [4] = Cell Viability - LYMP2-004 (AID 966); note: nearly all actives have a fitted effect of over 65% in size
# Summary of the method: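 Human lymphoblastoid cells (2500/well) in complete medium were treated with compounds for 24 hr at 37 C, then intracellular ATP was measured by CellTiter-Glo luminescence. AC50 values came from Hill-equation fits of concentration-response data.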
# [5] = S16 Schwann cell PMP22 intronic element beta-lactamase assay (AID 624044; calls by dose curve; note: nearly all actives have a fitted effect of over 15% in size); conditions: S16 rat Schwann cells, PMP22 element beta-lactamase FRET, 24 h; ratio activity, negative = inhibition: at 38.3 µM (top of the series)
# Summary of the method: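 Rat S16 Schwann cells with beta-Lac driven by a PMP22 intronic element, compound-treated 24 h at 37 °C. LiveBLAzer FRET B/G read: 460 nm normalized to potassium clavulanate vs DMSO; 535 nm FRET as viability; concentration-effect curves classified.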
# [6] = target: Peroxisome proliferator-activated receptor gamma (Homo sapiens) (UniProt P37231); assay: qHTS assay for small molecule agonists of peroxisome proliferator-activated receptor gamma signaling (AID 588536; active = well fitted curve in the direction sought with a large enough effect in the signal ratio, with a control signal flat, not every such curve was filed as active; the % refers to the signal ratio)
# Peroxisome proliferator-activated receptor gamma (Homo sapiens), sequence (P37231 whole entry, looked up): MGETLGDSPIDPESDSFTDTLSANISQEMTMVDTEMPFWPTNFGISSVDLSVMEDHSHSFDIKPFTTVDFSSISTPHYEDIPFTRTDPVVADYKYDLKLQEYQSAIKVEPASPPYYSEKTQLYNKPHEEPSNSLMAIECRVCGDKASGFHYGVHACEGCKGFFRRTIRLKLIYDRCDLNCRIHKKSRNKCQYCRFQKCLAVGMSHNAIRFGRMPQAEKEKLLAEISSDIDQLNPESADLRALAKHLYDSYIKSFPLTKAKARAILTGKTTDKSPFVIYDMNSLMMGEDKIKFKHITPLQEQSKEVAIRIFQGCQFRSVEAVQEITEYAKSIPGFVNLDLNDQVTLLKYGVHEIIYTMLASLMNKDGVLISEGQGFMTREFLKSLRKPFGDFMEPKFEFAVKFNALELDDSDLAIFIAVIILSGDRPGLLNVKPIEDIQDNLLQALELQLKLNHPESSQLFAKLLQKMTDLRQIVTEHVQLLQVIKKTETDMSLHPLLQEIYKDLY
# Summary of the method: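 Ratiometric blue/green fluorescence (405 nm excitation; 460 and 530 nm emission) from CCF4-loaded HEK293 reporter cells serves as signal. Exposure to test compounds lasts 16 h at 37 C in medium containing 1% charcoal/dextran-treated serum.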
# [7] = target: Retinoic acid receptor RXR-alpha (Homo sapiens) (UniProt P19793); assay: qHTS assay for small molecule antagonists of retinoid X receptor alpha signaling (AID 588546; active = well fitted inhibition curve with a large enough effect in the signal ratio, with a control signal flat, not every such curve was filed as active; the % refers to the signal ratio; note: potency is the fitted concentration of half-maximal effect;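 for max response: cells stimulated with 9-cis-retinoic acid as agonist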); conditions: HEK293T RXRa-UAS-bla, beta-lactamase ratio, antagonist mode
# Retinoic acid receptor RXR-alpha (Homo sapiens), sequence (P19793 whole entry, looked up): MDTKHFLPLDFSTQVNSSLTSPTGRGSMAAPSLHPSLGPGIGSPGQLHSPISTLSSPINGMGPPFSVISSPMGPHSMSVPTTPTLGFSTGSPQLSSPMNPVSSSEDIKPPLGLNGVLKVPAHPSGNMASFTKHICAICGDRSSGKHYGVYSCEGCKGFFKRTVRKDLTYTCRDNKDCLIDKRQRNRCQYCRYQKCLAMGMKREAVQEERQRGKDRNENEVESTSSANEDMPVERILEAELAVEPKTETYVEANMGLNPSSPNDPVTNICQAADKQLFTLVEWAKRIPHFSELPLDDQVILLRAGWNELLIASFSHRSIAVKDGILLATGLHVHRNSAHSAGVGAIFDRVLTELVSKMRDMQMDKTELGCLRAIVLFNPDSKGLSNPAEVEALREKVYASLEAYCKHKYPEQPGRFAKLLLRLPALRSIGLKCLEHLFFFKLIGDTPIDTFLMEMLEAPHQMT
# Summary of the method: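 Beta-lactamase reporter inhibition, read as CCF4 fluorescence ratio (ex 405, em 460/530 nm) after 2 h at RT. HEK293T UAS-bla cells, 2500/well, were stimulated with 9-cis-RA at 500 or 100 nM final alongside test compound for 18 h at 37 C.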
# [8] = target: Thyroid hormone receptor beta (Homo sapiens) (UniProt P10828); assay: qHTS assay for small molecule antagonists of thyroid hormone receptor beta signaling (AID 588547; active = well fitted inhibition curve with a large enough effect in the signal ratio, with a control signal flat, not every such curve was filed as active; the % refers to the signal ratio;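 note: cells stimulated with 0.4 nM T3 agonist during compound exposure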); conditions: TR-UAS-bla HEK293, beta-lactamase ratio, antagonist mode, 18 h
# Thyroid hormone receptor beta (Homo sapiens), sequence (P10828 whole entry, looked up): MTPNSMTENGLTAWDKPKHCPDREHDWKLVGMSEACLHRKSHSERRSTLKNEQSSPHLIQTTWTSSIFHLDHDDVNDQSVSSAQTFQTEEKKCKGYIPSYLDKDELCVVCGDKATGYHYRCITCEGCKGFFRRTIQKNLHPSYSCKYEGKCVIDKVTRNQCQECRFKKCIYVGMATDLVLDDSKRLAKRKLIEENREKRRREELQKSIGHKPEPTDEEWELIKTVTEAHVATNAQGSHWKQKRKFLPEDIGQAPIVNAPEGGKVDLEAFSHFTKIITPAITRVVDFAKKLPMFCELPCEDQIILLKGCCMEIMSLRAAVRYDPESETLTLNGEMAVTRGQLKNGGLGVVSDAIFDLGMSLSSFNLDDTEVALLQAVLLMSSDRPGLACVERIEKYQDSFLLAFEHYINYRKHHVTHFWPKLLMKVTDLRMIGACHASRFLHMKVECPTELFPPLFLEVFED
# Summary of the method: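 TR-UAS-bla GripTite HEK293 cells in 2% charcoal/dextran FBS medium were preincubated 4 h at 37 C, given compound (0.59 nM to 92 uM) plus 0.4 nM T3 (final) for 18 h, then CCF4 for 2 h at RT; Hill fit gave IC50.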
# [9] = qHTS assay for small molecule activators of the nuclear factor-kappa B (NF-kB) signaling pathway (AID 651749; active = well fitted activation curve with a large enough effect in the signal ratio; the % refers to the signal ratio); conditions: NF-kB-bla ME-180 cells, beta-lactamase FRET ratio, 16 h; activation: hits give high values
# Summary of the method: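 ME-180 cells stably carrying a beta-lactamase reporter under an NF-kB response element were exposed to compound or DMSO vehicle for 16 hr at 37C, 5% CO2. Pathway activation was read by FRET, since reporter expression disrupts FRET.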
# [10] = target: Vitamin D3 receptor (Homo sapiens) (UniProt P11473); assay: qHTS for Inhibitors of the vitamin D receptor (VDR): Hit Validation using a Fluorescein Assay (AID 602200); conditions: VDR-coactivator binding, fluorescein fluorescence polarization; note: potency is the fitted concentration of half-maximal effect
# Vitamin D3 receptor (Homo sapiens), sequence (P11473 whole entry, looked up, the tested form may be a part): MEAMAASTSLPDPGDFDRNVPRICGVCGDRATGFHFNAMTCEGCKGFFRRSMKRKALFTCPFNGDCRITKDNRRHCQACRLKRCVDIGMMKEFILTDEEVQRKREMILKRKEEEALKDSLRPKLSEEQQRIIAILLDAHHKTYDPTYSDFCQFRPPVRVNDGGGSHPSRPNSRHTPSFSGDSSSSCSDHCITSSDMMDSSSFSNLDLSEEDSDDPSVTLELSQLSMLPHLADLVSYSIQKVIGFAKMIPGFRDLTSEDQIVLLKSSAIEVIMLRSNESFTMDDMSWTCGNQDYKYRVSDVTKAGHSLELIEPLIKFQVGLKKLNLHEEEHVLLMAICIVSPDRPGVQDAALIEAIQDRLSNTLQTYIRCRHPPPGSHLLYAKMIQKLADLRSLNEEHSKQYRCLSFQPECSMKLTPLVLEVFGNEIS
# Summary of the method: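 Fluorescence polarization (Ex 495 nm/Em 520 nm) read after 2 h at room temperature, reporting disruption of binding between 1.5 uM VDR-LBD, liganded by 5 uM LG19078, and 5 nM fluorescein-labelled SRC2-3 coactivator peptide (final concentrations).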
# [11] = target: Flap endonuclease 1 (Homo sapiens) (UniProt P39748); assay: qHTS Assay for the Inhibitors of FEN1: Confirmatory Assay for Cherry-picked Compounds (AID 720498); conditions: FEN1 flap cleavage, TAMRA/BHQ2 fluorogenic DNA substrate; note: potency is the fitted concentration of half-maximal effect; nearly all actives have a fitted effect of over 60% in size
# Flap endonuclease 1 (Homo sapiens), sequence (P39748 whole entry, looked up): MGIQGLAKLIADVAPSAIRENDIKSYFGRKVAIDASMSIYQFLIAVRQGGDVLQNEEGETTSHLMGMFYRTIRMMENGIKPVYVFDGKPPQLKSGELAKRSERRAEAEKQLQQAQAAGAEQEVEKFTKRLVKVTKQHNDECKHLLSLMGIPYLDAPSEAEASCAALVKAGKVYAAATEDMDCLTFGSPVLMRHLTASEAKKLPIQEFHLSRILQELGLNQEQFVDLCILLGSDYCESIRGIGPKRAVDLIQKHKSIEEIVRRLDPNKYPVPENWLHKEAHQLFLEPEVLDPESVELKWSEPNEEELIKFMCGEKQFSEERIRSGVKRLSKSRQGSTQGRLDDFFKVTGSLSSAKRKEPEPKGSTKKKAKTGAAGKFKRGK
# Summary of the method: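 FEN1 at 10 nM was preincubated with compound for 15 min at room temperature, then 50 nM (final) double-flap DNA substrate was added. TAMRA fluorescence released from the BHQ-2-quenched flap was read at 0 and 15 min (ex 525/em 598 nm).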
# [12] = target: DNA polymerase eta (Homo sapiens) (UniProt Q9Y253); assay: qHTS for Inhibitors of Polymerase Eta: Confirmatory Assay for Cherry-picked Compounds (AID 720502); conditions: Pol eta primer extension, TAMRA/BHQ fluorescence, 10 min; note: potency is the fitted concentration of half-maximal effect
# Summary of the method: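 The reaction starts with 50 nM final labeled DNA substrate added to Pol eta (10 nM) that had sat with compound for 15 min. TAMRA emission at 598 nm is read at 0 and 10 min.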
# [13] = qHTS for Inhibitors of the vitamin D receptor (VDR): Hit Validation using a Cytotoxicity Assay (AID 602204); note: nearly all actives have a fitted effect of over 75% in size
# Summary of the method: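 Cells were seeded at 20,000 per well and left 4 hours before compound addition. After 18 hours of exposure, an ATP-detecting luminescent reagent was added, and luminescence was read 30 minutes later. Cycloheximide at high concentration and DMSO served as controls.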
# [14] = target: Bifunctional 3'-5' exonuclease/ATP-dependent helicase WRN (Homo sapiens) (UniProt Q14191); assay: qHTS for Inhibitors of WRN Helicase: Confirmatory Assay for Cherry-picked Compounds. (AID 720497); note: nearly all actives have a fitted effect of over 65% in size
# Summary of the method: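 Compound and 20 nM WRN incubated 15 min, RT. Forked duplex (100 nM) plus ATP (2 mM) added. Fluorescence monitored kinetically and normalized to controls.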
# [15] = qHTS for Inhibitors of WRN Helicase: Thiazole Orange DNA Binding Counterscreen (AID 720499);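 note: drop in dye fluorescence marks compound binding to DNA; nearly all actives have a fitted effect of over 60% in size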
# Summary of the method: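 Thiazole orange displacement from unlabeled DNA (50 nM DNA, 100 nM dye) was monitored by fluorescence, ex 480/em 530 nm, following 15 min room-temperature incubation with pintool-dispensed compounds.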
# [16] = target: RecQ-like DNA helicase BLM (Homo sapiens) (UniProt P54132); assay: qHTS for Inhibitors of WRN Helicase: BLM Helicase Counterscreen for WRN Inhibitors (AID 720503); note: nearly all actives have a fitted effect of over 60% in size
# RecQ-like DNA helicase BLM (Homo sapiens), sequence (P54132 whole entry, looked up): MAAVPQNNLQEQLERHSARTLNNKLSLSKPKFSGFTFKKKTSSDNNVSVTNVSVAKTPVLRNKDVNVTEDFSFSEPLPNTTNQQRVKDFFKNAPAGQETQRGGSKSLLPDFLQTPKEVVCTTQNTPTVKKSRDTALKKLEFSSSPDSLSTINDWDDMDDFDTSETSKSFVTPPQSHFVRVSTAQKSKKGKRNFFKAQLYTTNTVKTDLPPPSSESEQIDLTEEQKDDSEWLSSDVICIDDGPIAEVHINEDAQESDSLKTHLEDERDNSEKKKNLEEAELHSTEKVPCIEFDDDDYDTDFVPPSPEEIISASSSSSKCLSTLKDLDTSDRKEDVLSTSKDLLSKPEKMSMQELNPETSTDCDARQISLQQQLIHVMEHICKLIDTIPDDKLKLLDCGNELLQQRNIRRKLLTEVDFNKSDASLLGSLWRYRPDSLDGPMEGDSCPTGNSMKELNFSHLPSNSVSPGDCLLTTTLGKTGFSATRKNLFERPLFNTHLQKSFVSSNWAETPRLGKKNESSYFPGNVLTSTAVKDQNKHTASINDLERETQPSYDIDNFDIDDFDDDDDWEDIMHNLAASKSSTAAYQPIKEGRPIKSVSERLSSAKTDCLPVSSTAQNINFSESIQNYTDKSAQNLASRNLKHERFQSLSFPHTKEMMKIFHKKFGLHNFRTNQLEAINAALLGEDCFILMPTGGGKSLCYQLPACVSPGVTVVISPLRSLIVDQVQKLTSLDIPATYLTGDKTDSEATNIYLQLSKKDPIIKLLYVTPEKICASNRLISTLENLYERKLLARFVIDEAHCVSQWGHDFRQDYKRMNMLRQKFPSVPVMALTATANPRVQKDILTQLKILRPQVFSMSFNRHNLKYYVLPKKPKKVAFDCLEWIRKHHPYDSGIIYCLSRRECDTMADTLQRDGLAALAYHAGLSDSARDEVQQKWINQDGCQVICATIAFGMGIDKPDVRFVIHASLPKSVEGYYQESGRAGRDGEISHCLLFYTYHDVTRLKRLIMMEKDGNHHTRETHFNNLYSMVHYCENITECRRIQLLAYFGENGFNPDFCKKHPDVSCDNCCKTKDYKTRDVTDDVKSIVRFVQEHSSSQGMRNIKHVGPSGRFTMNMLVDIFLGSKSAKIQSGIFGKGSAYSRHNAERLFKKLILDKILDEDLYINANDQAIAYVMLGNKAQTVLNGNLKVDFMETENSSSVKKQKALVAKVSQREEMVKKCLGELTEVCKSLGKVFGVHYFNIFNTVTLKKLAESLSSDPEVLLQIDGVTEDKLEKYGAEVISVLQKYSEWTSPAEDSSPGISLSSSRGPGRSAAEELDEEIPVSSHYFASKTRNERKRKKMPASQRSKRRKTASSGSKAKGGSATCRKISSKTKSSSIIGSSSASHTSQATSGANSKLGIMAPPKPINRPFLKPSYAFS
# Summary of the method: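 Reactions were started with 100 nM DNA substrate and 2 mM ATP (final) after compound and 1 nM BLM stood 15 min at room temperature in Tris-HCl pH 8.0 buffer with NaCl, MgCl2, DTT and Tween-20. Two red-fluorescence reads 15 min apart were normalized against DMSO and no-enzyme wells.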
# [17] = target: Luciferin 4-monooxygenase (Photinus pyralis) (UniProt P08659); assay: Biochemical firefly luciferase enzyme assay for NPC (AID 624030); note: potency is the fitted concentration of half-maximal effect; nearly all actives have a fitted effect of over 70% in size
# Luciferin 4-monooxygenase (Photinus pyralis), sequence (P08659 whole entry, looked up): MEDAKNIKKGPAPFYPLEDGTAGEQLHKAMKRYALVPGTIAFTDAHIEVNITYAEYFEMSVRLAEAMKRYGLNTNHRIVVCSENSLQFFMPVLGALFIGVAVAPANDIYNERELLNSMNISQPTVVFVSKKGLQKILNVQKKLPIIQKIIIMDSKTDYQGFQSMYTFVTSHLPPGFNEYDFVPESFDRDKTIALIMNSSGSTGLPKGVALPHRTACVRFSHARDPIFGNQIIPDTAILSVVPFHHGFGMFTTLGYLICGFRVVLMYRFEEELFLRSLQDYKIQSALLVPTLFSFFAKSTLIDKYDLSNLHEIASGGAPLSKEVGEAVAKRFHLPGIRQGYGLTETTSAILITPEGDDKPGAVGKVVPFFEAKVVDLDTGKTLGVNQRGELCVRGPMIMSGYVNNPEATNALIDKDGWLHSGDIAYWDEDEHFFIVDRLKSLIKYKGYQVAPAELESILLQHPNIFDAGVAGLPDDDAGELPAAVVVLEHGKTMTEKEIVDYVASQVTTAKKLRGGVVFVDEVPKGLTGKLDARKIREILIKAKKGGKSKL
# Summary of the method: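 Counter-screen for direct inhibition of the luciferase enzyme by approved-drug library compounds, run at 10 nM enzyme in 50 mM Tris acetate (final). Luminescence was read within 5 min of enzyme-buffer addition and normalized to PTC124 versus DMSO (0%).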
# [18] = S16 Schwann cell PMP22 intronic element firefly luciferase assay (AID 624032); note: nearly all actives have a fitted effect of over 30% in size
# Summary of the method: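 Rat S16 Schwann cells stably carrying a PMP22 intronic element-driven Fluc reporter were seeded overnight, then exposed to compounds for 24 h at 37 °C. Luminescence was normalized to PTC124 (positive control) and DMSO (0% activity).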
# [19] = target: Nuclear receptor subfamily 1 group I member 2 (Rattus norvegicus) (UniProt Q9R1A7); assay: qHTS assay for small molecule activators of the rat pregnane X receptor (rPXR) signaling pathway (AID 651751; call rule not given here); conditions: rPXR reporter cells, luciferase (One-Glo), 24 h
# Nuclear receptor subfamily 1 group I member 2 (Rattus norvegicus), sequence (Q9R1A7 whole entry, looked up): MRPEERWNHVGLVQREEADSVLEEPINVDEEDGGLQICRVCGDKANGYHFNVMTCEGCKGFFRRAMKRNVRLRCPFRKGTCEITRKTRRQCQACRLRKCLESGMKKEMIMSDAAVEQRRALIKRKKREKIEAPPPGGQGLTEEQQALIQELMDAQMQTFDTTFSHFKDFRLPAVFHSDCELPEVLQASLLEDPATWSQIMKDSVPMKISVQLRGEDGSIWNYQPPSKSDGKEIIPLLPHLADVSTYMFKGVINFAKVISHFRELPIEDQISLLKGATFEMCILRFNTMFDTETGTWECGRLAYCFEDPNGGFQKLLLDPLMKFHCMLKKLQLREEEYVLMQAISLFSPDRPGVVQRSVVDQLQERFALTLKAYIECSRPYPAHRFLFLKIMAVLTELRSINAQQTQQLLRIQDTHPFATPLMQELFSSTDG
structure (smiles),measurement,setting,value
c1cnc2c(c1)ccc1cccnc12,outcome,[1],inactive
same,outcome,[2],inactive
COc1ccc(N=[N+]([O-])c2ccc(OC)cc2)cc1,Potency,[3],25.1 µM (active)
Cc1ccccc1,Potency,[4],inactive
same,Potency,[5],inactive
CCOP(=O)(SC(C)CC)N1CCSC1=O (stereo not drawn),Potency,[6],inactive
CC(C)NC(=O)N1CC(=O)N(c2cc(Cl)cc(Cl)c2)C1=O,Potency,[6],inactive
same,max response,[7],-6.64% (inactive)
same,activity change % (negative = inhibition),[8],4.77% (inactive)
same,activation,[9],-3.11% (inactive)
CCOCn1c(-c2ccc(Cl)cc2)c(C#N)c(Br)c1C(F)(F)F,Potency,[7],2.24 µM (active)
O=C1NC(=O)N(c2ccccc2)C(=O)/C1=C/c1ccc([N+](=O)[O-])s1,Potency,[10],20 µM (active)
same,Potency,[11],19 µM (active)
same,Potency,[12],30.1 µM (active)
O=C(O)CCn1cc(C=C2C(=O)NC(=S)NC2=O)c(-c2cccc(Br)c2)n1,outcome,[13],inactive
same,outcome,[14],inactive
same,outcome,[15],inactive
same,outcome,[16],inactive
Cc1ccnc(-n2c(C)cc(/C=C3\C(=O)NC(=S)N(C)C3=O)c2C)c1,outcome,[13],inactive
[O-][N+](=Nc1ccccc1)c1ccccc1,Potency,[17],12.8 µM (active)
same,Potency,[18],inactive
CON=C(C(=O)OC)c1ccccc1CO/N=C(\C)c1cccc(C(F)(F)F)c1,activation,[9],3.5% (inactive)
same,max response,[19],-14.4% (inactive)

# From PubChem BioAssay (NCATS)
